We go through 39 molecules from ChEMBL document CHEMBL4513146, “CO-ADD screening of Karazin Kharkiv National University (Ukraine) compounds”.

In general, Inhibition refers to the relative decrease from the control value, in per cent.

Potency and affinity values are given separately.

The subject of one assay is Klebsiella pneumoniae. Conditions: Concentration 32 ug.mL-1;; ASSAY_TEST Inhibition of Bacterial Growth; detection method Absorption (OD600); MEDIA CAMHB; plate type 384well; NBS; CORNING #3640; time 18 hr.
On to `O=C(Cn1nc2c(SC3CCCCC3)nccn2c1=O)Nc1ccc(F)c(Cl)c1`, for which the Inhibition came to 0.9%.
The same measure, in the same setting: the result for `COc1cccc(-n2ccn3c(SCC(=O)Nc4ccccc4Cl)nnc3c2=O)c1` reads 9.92%; that for `COc1ccc(-n2ccn3c(-c4ccc([N+](=O)[O-])cc4)nnc3c2=O)cc1Cl`, 9.41%; that for `CCOC(=O)c1ccccc1NC(=O)Cn1nc2c(Sc3ccccc3)nccn2c1=O`, 9.77%.
Regarding `CC(=O)c1ccc(NC(=O)Cn2nc3ccc(Sc4ccccc4)nn3c2=O)cc1`, the Inhibition is listed as -6.33%.
Take `CCOC(=O)c1cccc(NC(=O)CSc2nnc3ccc(C(=O)Nc4cccc(F)c4)cn23)c1`: the Inhibition was found to be 3.6%.
Consider `CC(C)(C)S(=O)(=O)c1ccc2nn(CC(=O)Nc3ccc(Br)cc3)c(=O)n2n1`, for which the Inhibition stood at 6.53%.
In the case of `CCc1cccc(C)c1NC(=O)CSc1nnc2ccc(C(=O)Nc3cccc(F)c3)cn12`, the Inhibition is 5.93%.
Still for that read-out and setting: the result for `Cc1ccc(NC(=O)Cn2nc3ccc(-c4ccc(Cl)cc4)nn3c2=O)cc1F` reads 2.59%.
Turning to `COc1ccc(-c2cc3c4nn(CC(=O)Nc5cc(C)ccc5C)c(=O)n4ccn3n2)cc1`, the Inhibition is recorded as 11.61%.
As for `COc1cc(OC)c(NC(=O)Cn2nc3c(Oc4ccccc4)nccn3c2=O)cc1Cl`, the Inhibition is on record as -10.94%.
For the molecule `CCOc1ccccc1NC(=O)Cn1c(=O)c2nnc(C(C)C)n2c2ccccc21`, the Inhibition is given as 4.41%.
Still for that read-out and setting: the result for `CC(C)Cn1c(=O)c2ccc(C(=O)NC3CCCC3)cc2n2c(=O)n(CC(=O)NC3CCCCC3)nc12` reads 4.14%.
With `COc1cccc(CNC(=O)CSc2nnc3c4cc(-c5cc(C)ccc5C)nn4ccn23)c1OC`, the Inhibition was found to be 10.97%.
Still for that read-out and setting: under `Cc1ccc(Sc2nccn3c(=O)n(CC(=O)Nc4cccc(Cl)c4)nc23)c(C)c1` stands 8.68%; under `Cc1ccc(Oc2nccn3c(=O)n(CC(=O)NCc4cccs4)nc23)cc1`, 11.41%.
Same read-out and setting: under `O=C(Cn1nc2c3sccc3ncn2c1=O)Nc1ccc2c(c1)OCO2` stands -3.23%; under `O=C(Cn1nc2c(Oc3ccccc3)nccn2c1=O)Nc1ccc2c(c1)OCCO2`, 6.43%; under `COC(=O)c1ccc(CN(c2ccc(Cl)cc2)S(=O)(=O)c2ccc3nncn3c2)o1`, 0.53%.
`COc1ccc(NC(=O)Cn2nc3c(SC4CCCCC4)nccn3c2=O)cc1`: the Inhibition was 11.17%.
Still for that read-out and setting: the result for `Cc1ccc(Oc2nccn3c(=O)n(CC(=O)Nc4ccc(C)cc4Cl)nc23)cc1` reads 4.57%; that for `CC(C)CCNC(=O)CSc1nnc2c(=O)n(-c3ccc(F)cc3)ccn12`, 11.65%; that for `CCc1ccc(NC(=O)Cn2c(=O)c3nnc(C(C)C)n3c3ccccc32)cc1`, 8.25%.
With `COc1ccc(NC(=O)Cn2nc3c(Oc4ccc(C)cc4)nccn3c2=O)cc1Cl`, the Inhibition amounted to 0.22%.
As for `CC(C)Cn1c(=O)c2ccc(C(=O)NC3CCCCC3)cc2n2c(=O)n(CC#N)nc12`, the Inhibition is reported as 10.69%.
The same measure, in the same setting: under `O=C(CSc1nnc2ccc(C(=O)NCc3ccccc3)cn12)Nc1ccccc1Br` stands 13.28%; under `COc1ccc(-c2cc3c4nnc(SCC(=O)Nc5ccccc5Cl)n4ccn3n2)cc1`, 1.23%.
The same measure, in the same setting: under `Cc1cc(C)c(NC(=O)CSc2nnc3c4cc(-c5ccccc5)nn4ccn23)c(C)c1` stands 10.34%.
For `CCCCn1c(=O)c2sccc2n2c(=O)n(CC(=O)NC(C)C)nc12`, the Inhibition is listed as 11.23%.
Still for that read-out and setting: under `O=C(CSc1nnc2c(=O)n(-c3ccccc3)ccn12)Nc1ccc(Br)cc1` stands 9.81%.
Still for that read-out and setting: under `C=Cc1ccc(CN(c2ccc(F)cc2)S(=O)(=O)c2ccc3nnc(C)n3c2)cc1` stands 5.5%; under `Cc1nnc2ccc(S(=O)(=O)N(Cc3cc(F)cc(F)c3)c3ccccc3)cn12`, 7.27%; under `Cc1c(Cl)cccc1-n1ccn2c(=O)n(Cc3ccc(F)cc3)nc2c1=O`, -1.56%.
Same read-out and setting: under `Cc1ccc(NC(=O)Cn2nc3c(SCc4ccccc4)nccn3c2=O)cc1C` stands 8.81%; under `Cc1ccc(-c2cc3c4nn(CC(=O)Nc5ccc6c(c5)OCO6)c(=O)n4ccn3n2)cc1C`, 2.27%; under `Cc1cccc(NC(=O)Cn2nc3c(SC4CCCCC4)nccn3c2=O)c1C`, 7.9%.
On to `COc1ccc(NC(=O)CSc2nnc3c(=O)n(-c4ccc(Br)cc4)ccn23)cc1`, for which the Inhibition amounted to 8.82%.
Consider `COc1ccccc1NC(=O)Cn1nc2c3c4c(sc3ncn2c1=O)CCCC4`, for which the Inhibition came to 5.77%.
On the same count and under the same terms, the result for `Cc1ccc(-c2ccc3nn(Cc4ccc(F)cc4Cl)c(=O)n3n2)cc1C` reads 16.15%.

The subject of another assay is Candida albicans. Particulars: Concentration 32 ug.mL-1; ASSAY_TEST Inhibition of Fungal Growth; detection method Absorption (OD530).
Regarding `O=C(Cn1nc2c(SC3CCCCC3)nccn2c1=O)Nc1ccc(F)c(Cl)c1`, the Inhibition was 5.93%.
In the case of `COc1cccc(-n2ccn3c(SCC(=O)Nc4ccccc4Cl)nnc3c2=O)c1`, the Inhibition was determined as 1.92%.
The same measure, in the same setting: the result for `COc1ccc(-n2ccn3c(-c4ccc([N+](=O)[O-])cc4)nnc3c2=O)cc1Cl` reads 5.76%; that for `CCOC(=O)c1ccccc1NC(=O)Cn1nc2c(Sc3ccccc3)nccn2c1=O`, -1.59%; that for `CC(=O)c1ccc(NC(=O)Cn2nc3ccc(Sc4ccccc4)nn3c2=O)cc1`, 15.65%.
For `CCOC(=O)c1cccc(NC(=O)CSc2nnc3ccc(C(=O)Nc4cccc(F)c4)cn23)c1`, the Inhibition is 0.96%.
Take `CC(C)(C)S(=O)(=O)c1ccc2nn(CC(=O)Nc3ccc(Br)cc3)c(=O)n2n1`: the Inhibition came out at 2.28%.
Consider `CCc1cccc(C)c1NC(=O)CSc1nnc2ccc(C(=O)Nc3cccc(F)c3)cn12`, for which the Inhibition turned out to be 1.09%.
Consider `Cc1ccc(NC(=O)Cn2nc3ccc(-c4ccc(Cl)cc4)nn3c2=O)cc1F`, for which the Inhibition is on record as -1.16%.
Same read-out and setting: under `COc1ccc(-c2cc3c4nn(CC(=O)Nc5cc(C)ccc5C)c(=O)n4ccn3n2)cc1` stands 0.97%; under `COc1cc(OC)c(NC(=O)Cn2nc3c(Oc4ccccc4)nccn3c2=O)cc1Cl`, 2.58%.
For the molecule `CCOc1ccccc1NC(=O)Cn1c(=O)c2nnc(C(C)C)n2c2ccccc21`, the Inhibition was 1.06%.
The same measure, in the same setting: the result for `CC(C)Cn1c(=O)c2ccc(C(=O)NC3CCCC3)cc2n2c(=O)n(CC(=O)NC3CCCCC3)nc12` reads -1.41%; that for `COc1cccc(CNC(=O)CSc2nnc3c4cc(-c5cc(C)ccc5C)nn4ccn23)c1OC`, 2.62%; that for `Cc1ccc(Sc2nccn3c(=O)n(CC(=O)Nc4cccc(Cl)c4)nc23)c(C)c1`, 4.74%.
For `Cc1ccc(Oc2nccn3c(=O)n(CC(=O)NCc4cccs4)nc23)cc1`, the Inhibition is given as 2.18%.
Still for that read-out and setting: the result for `O=C(Cn1nc2c3sccc3ncn2c1=O)Nc1ccc2c(c1)OCO2` reads 1.42%; that for `O=C(Cn1nc2c(Oc3ccccc3)nccn2c1=O)Nc1ccc2c(c1)OCCO2`, 0.75%.
The same measure, in the same setting: under `COC(=O)c1ccc(CN(c2ccc(Cl)cc2)S(=O)(=O)c2ccc3nncn3c2)o1` stands -1.37%.
Still for that read-out and setting: under `COc1ccc(NC(=O)Cn2nc3c(SC4CCCCC4)nccn3c2=O)cc1` stands 6.08%.
In the case of `Cc1ccc(Oc2nccn3c(=O)n(CC(=O)Nc4ccc(C)cc4Cl)nc23)cc1`, the Inhibition worked out at 3.92%.
Same read-out and setting: under `CC(C)CCNC(=O)CSc1nnc2c(=O)n(-c3ccc(F)cc3)ccn12` stands 4.94%.
Take `CCc1ccc(NC(=O)Cn2c(=O)c3nnc(C(C)C)n3c3ccccc32)cc1`: the Inhibition was determined as 26.99%.
Still for that read-out and setting: the result for `COc1ccc(NC(=O)Cn2nc3c(Oc4ccc(C)cc4)nccn3c2=O)cc1Cl` reads 18.79%; that for `CC(C)Cn1c(=O)c2ccc(C(=O)NC3CCCCC3)cc2n2c(=O)n(CC#N)nc12`, -0.09%; that for `O=C(CSc1nnc2ccc(C(=O)NCc3ccccc3)cn12)Nc1ccccc1Br`, 5.15%.
The same measure, in the same setting: under `COc1ccc(-c2cc3c4nnc(SCC(=O)Nc5ccccc5Cl)n4ccn3n2)cc1` stands 2.61%; under `Cc1cc(C)c(NC(=O)CSc2nnc3c4cc(-c5ccccc5)nn4ccn23)c(C)c1`, 10.47%; under `CCCCn1c(=O)c2sccc2n2c(=O)n(CC(=O)NC(C)C)nc12`, 0.06%.
For the molecule `O=C(CSc1nnc2c(=O)n(-c3ccccc3)ccn12)Nc1ccc(Br)cc1`, the Inhibition was 2.41%.
As for `C=Cc1ccc(CN(c2ccc(F)cc2)S(=O)(=O)c2ccc3nnc(C)n3c2)cc1`, the Inhibition came to 1.83%.
Still for that read-out and setting: under `Cc1nnc2ccc(S(=O)(=O)N(Cc3cc(F)cc(F)c3)c3ccccc3)cn12` stands 2.01%.
For the molecule `Cc1c(Cl)cccc1-n1ccn2c(=O)n(Cc3ccc(F)cc3)nc2c1=O`, the Inhibition is 6.3%.
In the case of `Cc1ccc(NC(=O)Cn2nc3c(SCc4ccccc4)nccn3c2=O)cc1C`, the Inhibition is given as 15.8%.
With `Cc1ccc(-c2cc3c4nn(CC(=O)Nc5ccc6c(c5)OCO6)c(=O)n4ccn3n2)cc1C`, the Inhibition was 33.95%.
The same measure, in the same setting: under `Cc1cccc(NC(=O)Cn2nc3c(SC4CCCCC4)nccn3c2=O)c1C` stands -1.44%; under `COc1ccc(NC(=O)CSc2nnc3c(=O)n(-c4ccc(Br)cc4)ccn23)cc1`, 5.75%; under `COc1ccccc1NC(=O)Cn1nc2c3c4c(sc3ncn2c1=O)CCCC4`, 0.98%.
For the molecule `Cc1ccc(-c2ccc3nn(Cc4ccc(F)cc4Cl)c(=O)n3n2)cc1C`, the Inhibition was -0.6%.
